Results as given in ChEMBL document CHEMBL4513146, “CO-ADD screening of Karazin Kharkiv National University (Ukraine) compounds”.
Results with a measured potency or affinity are listed apart.

Assays:
[1] = test system: Staphylococcus aureus; settings: Concentration 32 ug.mL-1;; ASSAY_TEST Inhibition of Bacterial Growth; detection method Absorption (OD600); MEDIA CAMHB; plate type 384well; NBS; CORNING #3640; time 18 hr
[2] = test system: Escherichia coli; settings: Concentration 32 ug.mL-1;; ASSAY_TEST Inhibition of Bacterial Growth; detection method Absorption (OD600); MEDIA CAMHB; plate type 384well; NBS; CORNING #3640; time 18 hr

Row | Structure (SMILES) | Inhibition [1] | Inhibition [2]
1 | COc1cccc(CN(c2cccc(C)c2)S(=O)(=O)c2ccc3nnc(C)n3c2)c1 | 1.31% | -6.19%
2 | Cc1ccc(N(Cc2ccccc2)S(=O)(=O)c2ccc3nncn3c2)cc1F | -5.44% | -9.13%
3 | Cc1nnc2c(SCC(=O)Nc3cccc(Br)c3)nc3ccccc3n12 | -13.66% | -1.77%
4 | Cn1c(=O)c2ccc(C(=O)NC3CCCC3)cc2n2c(SCC(=O)Nc3cc(F)ccc3F)nnc12 | 8.34% | -3.62%
5 | O=C(Cn1nc2c3sccc3ncn2c1=O)Nc1ccc2c(c1)OCO2 | -1.71% | -14.29%
6 | COc1ccc(NC(=O)Cn2nc3ccc(SC(C)(C)C)nn3c2=O)cc1OC | 4.97% | 2.49%
7 | Cc1ccc(-n2ccn3c(SCC(=O)c4c[nH]c5ccccc45)nnc3c2=O)cc1C | 8.58% | 3.16%
8 | CCc1ccccc1Sc1nccn2c(=O)n(CC(=O)Nc3ccc(OC)cc3)nc12 | -2.16% | -10.01%
9 | COc1ccccc1-n1ccn2c(SCC#N)nnc2c1=O | 15.53% | 0.38%
10 | O=c1n(Cc2cccc(C(F)(F)F)c2)nc2c(S(=O)(=O)N3CCCC3)cccn12 | 9.3% | -1.06%
11 | O=c1n(Cc2nc(-c3ccc(OC(F)(F)F)cc3)no2)nc2ccc(-c3ccccc3)nn12 | -0.65% | -5.47%
12 | COc1ccc(-c2cc3c4nnc(SCC(=O)Nc5ccc(C)c(F)c5)n4ccn3n2)cc1 | 0.86% | -1.39%
13 | COC(=O)c1ccc(CN(c2ccc(C)cc2)S(=O)(=O)c2ccc3nnc(C)n3c2)o1 | 4.75% | -4.99%
14 | COc1cc(OC)c(NC(=O)Cn2nc3ccc(Sc4ccc(C)cc4)nn3c2=O)cc1Cl | -4.96% | -10.5%
15 | COc1ccc(N2CCN(C(=O)Cn3nc4c(Oc5ccccc5)nccn4c3=O)CC2)cc1 | 16.39% | 4.58%
16 | Cc1ccc(-c2ccc3nnc(CCC(=O)N4CCN(C(=O)c5ccco5)CC4)n3n2)cc1C | 7.73% | -0.43%

Row | Structure (SMILES) | Inhibition [1] | Inhibition [2]
17 | Cc1cc(C)c(NC(=O)Cn2nc3ccc(SC4CCCCC4)nn3c2=O)c(C)c1 | 7.62% | -6.45%
18 | Cc1ccc(-c2ccc3nn(Cc4cc(F)cc(F)c4)c(=O)n3n2)cc1C | 13.44% | 1.52%
19 | COc1ccc(-c2cc3c4nn(CC(=O)Nc5ccccc5)c(=O)n4ccn3n2)cc1 | 3.97% | 7.52%
20 | O=C(Cn1nc2c(Oc3ccccc3)nccn2c1=O)Nc1ccc2c(c1)OCO2 | 2.59% | -7.1%
21 | CCC(Sc1nnc2c(=O)n(-c3ccc(C)c(C)c3)ccn12)C(=O)Nc1ccccc1C (centres undefined) | 13.17% | -4.12%
22 | CCCc1nnc2c(=O)n(CC(=O)Nc3ccc(C(C)=O)cc3)c3ccccc3n12 | 1.62% | 1.52%
23 | CC(C)c1ccc(NC(=O)Cn2nc3c(Sc4ccccc4)nccn3c2=O)cc1 | -14.37% | -14.79%
24 | Cc1ccc(C)c(NC(=O)Cn2nc3c(SCc4ccc(Cl)cc4)nccn3c2=O)c1 | 7.31% | -3.74%
25 | Cc1ccccc1N1CCN(c2nccn3c(=O)n(CC(=O)NCc4cc(F)cc(F)c4)nc23)CC1 | 9.65% | -0.75%
26 | COc1ccccc1NC(=O)CSc1nnc2c(=O)n(-c3ccc(C)c(C)c3)ccn12 | 0.64% | -7.52%
27 | CCOC(=O)c1ccccc1NC(=O)Cn1nc2c(Sc3ccccc3)nccn2c1=O | 8.61% | -3.65%
28 | COc1cccc(Oc2nccn3c(=O)n(CC(=O)NC4CCCCC4)nc23)c1 | 3.01% | -4.58%
29 | Cc1ccc(C)c(-c2cc3c4nnc(SCC(=O)Nc5cccc(Br)c5)n4ccn3n2)c1 | 0.42% | -9.35%
30 | Cc1nnc2ccc(S(=O)(=O)N(Cc3ccccc3Cl)c3ccc(F)cc3)cn12 | -4.74% | -4.95%
31 | Cc1ccc2c(c1)N(C(=O)Cn1nc3ccc(SC(C)(C)C)nn3c1=O)CCO2 | 10.2% | -0.14%
32 | O=C(Cn1nc2c(N3CCOCC3)nccn2c1=O)Nc1cc(C(F)(F)F)ccc1Cl | 6.98% | 4.52%
